Compound activity as filed in PubChem.
Sampled rows, rich in hits. Any-hit rate of the full collection: about 8.9%.
NPSR antag = blocks cAMP signaling of the human neuropeptide S receptor | hit rate 1% among 220,000 | Potency, µM (top dose mostly 38.3 µM), without a hit: top-dose activity change, negative = inhibition, actives largely listed as inhibitors | AID 1461 | CHO-NPSR cells, cAMP TR-FRET, antagonist mode; also: potency is read from the fitted curve at half-maximal effect; nearly all actives have a fitted effect of over 50% in size
IMPase Li cell = membrane-permeable IMPase blocker, potentiated with lithium. CHO-M1 cells, IP1 TR-FRET (IP-One), carbachol + lithium. Potency, µM (top dose mostly 59.4 µM), for inactives: top-dose activity, negative = IMPase inhibition, most hits filed as inhibitors. hit rate 0.35% among 210,000;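 also: IP1 builds up when IMPase is blocked and the TR-FRET signal falls; potency is read from the fitted curve at half-maximal effect; plate controls were basal vehicle for no effect and high inhibitor control for full effect; nearly all actives have a fitted effect of over 50% in size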
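IP1 accumulation measured by competitive TR-FRET in lysed CHO-M1 cells after 30 min compound exposure at 37C, with a small lithium addition to potentiate weak responses. Hill-equation AC50 from ratio and donor-channel data.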
ALDH1A1 block = blocks purified human ALDH1A1 activity; P00352; Purified ALDH1A1, NADH fluorescence, propionaldehyde substrate; Potency, µM (series often up to 75.3 µM), inactives show top-dose activity, negative = inhibition, most hits filed as inhibitors; hit rate 7.3% among 220,000; AID 1030; active = well fitted inhibition curve with a large enough effect, not every such curve was filed as active; inconclusive = small, poorly fitted or top-dose-only effect, or another doubt; inactive = no such curve, though single readings can be large or run the other way;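 also: potency is read from the fitted curve at half-maximal effect; plate controls were no enzyme wells and a reference inhibitor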
HPGD inh = blocks human HPGD enzyme activity; P15428; purified HPGD, NADH fluorescence kinetic, PGE2 substrate; Potency, µM, inactives show top-dose activity change, negative = inhibition, hits mostly inhibitors; hit rate 4.3% among 150,000; active = well fitted inhibition curve with a large enough effect, not every such curve was filed as active; inconclusive = small, poorly fitted or top-dose-only effect, or another doubt; inactive = no such curve, though single readings can be large or run the other way; also: potency is read from the fitted curve at half-maximal effect
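20 nM HPGD preincubated 15 min at room temperature with compound in 50 mM Tris-HCl pH 8, 0.01% Tween 20. Started with 1 mM NAD+ and 30 uM prostaglandin E2; NADH fluorescence (360/450 nm) read 5 times over 30-s intervals, last minus first.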
ALOX12 inhib = blocks human 12-lipoxygenase activity. P18054. purified 12-hLO, xylenol orange hydroperoxide absorbance. Potency, µM (doses to about 57.1 µM), inactives show at the highest dose activity change, negative = inhibition, hits mostly inhibitors. hit rate 0.12% among 150,000. AID 1452; also: potency is read from the fitted curve at half-maximal effect; nearly all actives have a fitted effect of over 55% in size
Target sequence (P18054 whole entry, looked up): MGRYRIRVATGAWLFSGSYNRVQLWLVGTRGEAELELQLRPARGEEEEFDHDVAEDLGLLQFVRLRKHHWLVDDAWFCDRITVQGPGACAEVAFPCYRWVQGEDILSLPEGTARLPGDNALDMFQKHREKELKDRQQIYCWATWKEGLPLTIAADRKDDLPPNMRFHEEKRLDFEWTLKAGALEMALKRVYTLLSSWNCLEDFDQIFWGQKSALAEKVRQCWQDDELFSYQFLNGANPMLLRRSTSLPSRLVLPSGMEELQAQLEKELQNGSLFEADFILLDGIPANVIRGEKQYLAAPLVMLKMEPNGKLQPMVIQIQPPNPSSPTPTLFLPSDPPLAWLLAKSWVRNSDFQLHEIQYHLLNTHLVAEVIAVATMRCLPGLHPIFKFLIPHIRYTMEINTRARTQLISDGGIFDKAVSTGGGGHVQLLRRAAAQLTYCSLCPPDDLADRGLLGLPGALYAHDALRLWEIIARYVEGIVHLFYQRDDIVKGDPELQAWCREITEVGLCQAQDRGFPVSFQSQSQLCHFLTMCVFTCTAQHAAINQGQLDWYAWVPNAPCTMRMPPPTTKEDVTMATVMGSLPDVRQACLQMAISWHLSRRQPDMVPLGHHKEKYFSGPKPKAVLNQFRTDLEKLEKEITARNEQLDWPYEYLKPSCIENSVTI
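150 nM 12hLO, 25 mM Hepes pH 7.0 + 0.01% Triton X-100; cpd preinc 15 min RT; 40 uM arachidonic acid, 30 min RT; Fe-XO 30 min; A573/A405 ratio as read-out.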
IMPase inh = cell-permeable inhibitors of inositol monophosphatase (IMPase); CHO-M1 cells, IP1 accumulation, HTRF TR-FRET ratio; inhibition (IP1 accumulation), % at 46.1 µM; 120,000 tested, under 10 active; P97697; active = well fitted curve in the direction sought with a large enough effect in the signal ratio, not every such curve was filed as active; inconclusive = small, poorly fitted or top-dose-only effect, or a change in a side signal; inactive = no such curve, though single readings can be large or run the other way; the % refers to the signal ratio;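 also: cells stimulated with carbachol in lithium chloride buffer; plate controls were DMSO basal wells for no effect and reference inhibitor wells for full effect; higher means more IMPase inhibition seen as more IP1 and lower FRET ratio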
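Seeded CHO-M1 cells were dosed with compound at up to 46 uM, stimulated with carbachol for 30 min, then lysed in IP-One detection reagents. Higher IP1 lowers the TR-FRET signal.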
Numbers without * were called inactive; ? = inconclusive; / = not tested or not shown; [ ] = dose if it differs, or a comment. Unless noted, calls follow the shape of the dose curve; as a rule, active = well fitted curve in the direction sought with a large enough effect; inconclusive = small, poorly fitted or top-dose-only effect, or another doubt; inactive = no such curve, though single readings can be large; an effect the other way counts as inactive or inconclusive. Unless noted, % is scaled to controls: 0 for no effect and ±100 for the full control effect.

SMILES	NPSR antag	IMPase Li cell	ALDH1A1 block	HPGD inh	ALOX12 inhib	IMPase inh
O=C(C1=NN[C@@H]2C(=O)N(c3cccc(F)c3)C(=O)[C@H]12)c1ccc2ccccc2n1	-7%[46.1 µM]	6%	?	-11%	0%	1
CCOCC(=O)Nc1ccc(Br)c(C)c1	5%	-3%	14µM*	/	/	/
Cn1cnnc1Sc1ccc(C(=O)NCCC(c2ccccc2)c2ccccc2)cc1[N+](=O)[O-]	-1%	10%	20µM*	-20%	-1%	/
CC(=O)C(Cl)C(=O)Nc1ccccc1 (stereo unspecified)	3%	-1%	1.3µM*	/	/	/
COc1ccc(OCCSc2nnc(Cc3cccc4ccccc34)n2N)cc1	-2%	11%	?	22µM*	-2%	/
CCCCNC(=S)Nc1cc([N+](=O)[O-])ccc1C	7%	-2%	0%	14µM*	-3%	/
Cc1ccc(-n2c(=S)[nH]c3c(oc4ccccc43)c2=O)cc1	?	/	8%	/	0%	?
CCOC(=O)COc1cc([N+](=O)[O-])cc2cccnc12	12%	16%	-12%	/	/	/
CCOc1ccc(C2CC(c3cccc(C)c3)n3nc(N)nc3N2)cc1 (stereo unspecified)	-5%	7%	2%	-2%	3%	-4
Cc1ccc(S(=O)(=O)n2nc(-c3ccco3)nc2SCc2ccccc2)cc1	-8%[46.1 µM]	12%	22µM*	25µM*	-4%	0
CN(C)c1ncc([N+](=O)[O-])cc1C(F)(F)F	-12%	/	14µM*	/	/	/
Cc1sc2nc(SCC(=O)N3CCCCC3)[nH]c(=O)c2c1C	-24%[46.1 µM]	4%	?	16µM*	2%	10
O=[N+]([O-])c1ccc(O)c(C2=NNC(c3ccccc3F)C2)c1 (stereo unspecified)	-50%	/	/	/	/	/
CCN(CC)C(=O)c1ccc(-c2ccccc2)cc1	-10%	2%	?	0.63µM*	-2%	/
COc1ccc(C(=O)N2c3ccccc3CC2C)cc1OC (stereo unspecified)	-23%[46.1 µM]	-9%[38.3 µM]	5%	-2%	0%	21
Cc1nc2ccc(S(=O)(=O)NC(C(=O)Nc3nccs3)C(C)C)cc2s1 (stereo unspecified)	-9%[46.1 µM]	17%[38.3 µM]	-7%	-2%	-3%	0
Cc1ccc(-c2c(C(=O)Nc3ccccc3C)c(C)[nH]c(=S)c2C#N)o1	-19%	11µM*	4%	/	/	/
CC(C)(C)NC(=O)Cn1c(=O)oc2cc(S(=O)(=O)N3CCc4ccccc43)ccc21	-7%[46.1 µM]	-4%[38.3 µM]	-3%	-6%	0%	1
Cc1c(NC(=O)c2ccc(CN3CCc4ccccc4C3)cc2)c(=O)n(-c2ccccc2)n1C	-5%[46.1 µM]	23%[38.3 µM]	-11%	-6%	2%	8
COc1cccc(NC(=O)CSc2nc3ccccc3c(=O)n2Cc2cccs2)c1	-44%	4%	?	-7%	-1%	/
COC(=O)c1ccc(C(NC(=O)OCc2ccccc2)/C(I)=C/[C@@H](C)C(=O)NCc2ccc(C)o2)cc1 (stereo partly specified)	/	7%	28µM*	-27%	-5%	/
Cc1cccc(NC(=S)Nc2ccccn2)c1C	4%[46.1 µM]	4%	?	-3%	2%	6
O=S(=O)(NC1CCCC1)c1ccc(S(=O)(=O)N2CCc3ccccc32)cc1	-16%	22%	32µM*	-1%	-6%	7
Cc1cc(C)n(CC2CC(=O)N(c3ccccc3)C2=O)n1 (stereo unspecified)	-7%	/	10%	/	/	/
COc1cccc(OC)c1NC(=O)c1nc2c(nnn2Cc2ccccc2Cl)c(=O)[nH]1	-16%	-4%	?	/	/	/
SMILES	NPSR antag	IMPase Li cell	ALDH1A1 block	HPGD inh	ALOX12 inhib	IMPase inh
O=[N+]([O-])c1ccc(Sc2cccc3cccnc23)c([N+](=O)[O-])c1	3.2µM*	24%[38.3 µM]	0%	-21%	1%	4
COc1ccc(OC)c(C2C(C(C)=O)=C(O)C(=O)N2CCc2ccc(OC)c(OC)c2)c1 (stereo unspecified)	1%[46.1 µM]	-13%	2%	-19%	4%	-10
CCN1C(=O)c2cccc3c(NC(=O)c4ccccc4)ccc1c23	?	14%	?	-10%	5%	3
Cc1nn(C)c(Sc2ccccc2N)c1[N+](=O)[O-]	1%	11%	4µM*	/	/	/
Nc1c(C(=O)c2ccc(Cl)cc2)sc2c1c(=O)[nH]c(=O)n2-c1ccccc1	0%[46.1 µM]	/	-10%	/	3%	-3
CCc1c(C)[nH]n(-c2nc(-c3ccccc3)cs2)c1=O	-21%	-7%	?	/	/	/
OCC1(Cc2ccccc2)CCCN(Cc2ccc(-c3ccco3)cc2)C1 (stereo unspecified)	15%	20%	25µM*	/	/	/
O=C(Nc1ccc(S(=O)(=O)Nc2nccs2)cc1)c1ccc(S(=O)(=O)N2CCOCC2)cc1	17%	-4%	?	2%	1%	/
CN1C(=O)C(O)(CC(=O)/C=C/c2ccco2)c2cc(Br)ccc21 (stereo unspecified)	0%	8%	24µM*	/	/	/
CN(C)c1ccc(/C=N/NC(=O)c2ccccc2)cc1	-20%	8%	?	/	/	/
O=c1[nH]c2ccc(S(=O)(=O)N3CCCCC3)cc2[nH]1	-4%[46.1 µM]	-7%[38.3 µM]	6%	-10%	0%	10
CN(C)S(=O)(=O)c1ccc(NC(=O)C2CCCN(C(=O)c3ccc(Cl)cc3)C2)cc1 (stereo unspecified)	-10%	1%	13µM*	-18%	6%	/
CCOc1ccc(S(=O)(=O)N(CC(=O)Nc2cc(C)on2)Cc2ccccc2Cl)cc1	?	20%[38.3 µM]	-8%	-6%	-4%	14
N#Cc1c(Cl)nc(SCc2ccccc2)nc1-c1ccccc1	-18%[46.1 µM]	2.5µM*	32µM*	2.8µM*	-12%	?
O=C(NCc1ccccn1)C1CCN(Cc2cnn(-c3ccccc3)c2-n2cccc2)CC1	19%[46.1 µM]	44%[38.3 µM]	25µM*	-14%	6%	2
Cc1ccccc1-c1nnc(NC(=O)c2ccc(N3C(=O)CCC3=O)cc2)s1	-7%	-4%	?	-16%	1%	/
CC1(C)CC(=O)C2=C(C1)OC(N)=C(C#N)C2c1ccccc1 (stereo unspecified)	1%[46.1 µM]	8%[38.3 µM]	14µM*	-17%	-2%	3
COc1ccc(CCNC(=O)CSc2ccc(-c3ccccc3)nn2)cc1OC	-5%[46.1 µM]	-5%[38.3 µM]	4%	-8%	2%	3
O=C(c1cnn2c(C(F)(F)F)cc(-c3ccc4c(c3)OCO4)nc12)N1CCCCC1	-24%[46.1 µM]	-5%[38.3 µM]	2%	2.8µM*	0%	2
COc1cc(OC)c(CNC2CCCCCC2)cc1Br	-18%	18%	7.9µM*	/	/	/
O=C(/C=C/Nc1ccccc1F)c1cccs1	4%	0%	?	-11%	0%	3
O=C(O)C1CC=CCC1C(=O)Nc1ccc(Oc2ccc(Cl)cc2)cc1 (stereo unspecified)	-18%	3%	1.4µM*	-11%	-4%	/
Cc1cccc(C(=O)N2CCN(c3ccc([N+](=O)[O-])c(N4CCOCC4)c3)CC2)c1	-10%[46.1 µM]	-8%[38.3 µM]	5µM*	-16%	-10%	2
